SW480 rereplic: inducers of DNA re-replication in SW480 colon cancer cells | AID 624297 | 1.8% of 340,000 active | SW480 DNA re-replication, Hoechst DNA content imaging, 48 h | Potency, µM (doses to about 46.1 µM), without a hit: at the highest dose re-replication activation, actives largely listed as activators; also: % of control where 0% means no effect; nearly all actives have a fitted effect of over 55% in size
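Treated cells incubate 48 hr (37 C, 5% CO2), are stained 40 min with Hoechst, and nuclear fluorescence is enumerated; a rise in nuclei with high DNA signal marks re-replication.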
p53 reactivator: mutant p53 re-activation in reporter cells. 0.063% of 320,000 active. H1299 p53-A138V BP100-luciferase reporter, luminescence, 24 h. Potency, µM (doses to about 92.2 µM), without a hit: at the top dose activity change, positive = activation, most hits filed as activators; also: % of control where 0% means no effect; nearly all actives have a fitted effect of over 45% in size
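p53-null H1299 cells stably carrying temperature-sensitive p53-A138V and a BP100-luciferase reporter were pinned with compounds (4-point, 1:5 series) and held 24 hrs at 37 deg C. Luminescence was read 10 min after detection reagent.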
ELG1 repair inh: blocks ELG1-dependent DNA repair in HEK293T cells | HEK293T ELG1-luciferase reporter, luminescence, 16 h; DNA damage induced by 5-fluorouridine | Potency, µM (highest dose often 46.1 µM), without a hit: top-dose activity change, negative = inhibition, hits mostly inhibitors | 2.3% of 330,000 active | AID 504467; also: % is scaled to controls: 0 for no effect and ±100 for the full control effect; nearly all actives have a fitted effect of over 55% in size
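HEK293T cells expressing luciferase-tagged ELG1 (2,000/well) received 5-Fluorouridine plus compound or DMSO for 16 hr at 37 °C. Luciferase was read by ONE-Glo luminescence after 30 min at room temperature.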
ELG1 genotoxic: inducers of genotoxicity in HEK293T ELG1-luciferase cells. HEK293T ELG1-luciferase reporter, luminescence, 16 h. Potency, µM (titrated, usually from 46 µM), for inactives: at the top dose activity change, positive = activation, most hits filed as activators. 1.3% of 330,000 active. AID 504466; also: % of control where 0% means no effect; nearly all actives have a fitted effect of over 60% in size
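16 hr compound incubation (37 °C, 5% CO2) of HEK293T cells carrying luciferase-tagged ELG1; luciferase then measured by ONE-Glo luminescence after 30 min at RT.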
MCF10A rerep: inducers of DNA re-replication in MCF 10A breast cells. MCF 10A DNA re-replication, Hoechst nuclear intensity, 48 h. Potency, µM (doses to about 46.1 µM), for the others: at the highest dose activity, positive = re-replication, usual class: activators. 2.9% of 350,000 active; also: % of control where 0% means no effect; nearly all actives have a fitted effect of over 50% in size
A-T KAP1 phos: potential ataxia-telangiectasia treatments restoring KAP-1 phosphorylation. Potency, µM (highest dose often 57.5 µM), for inactives: at the highest dose activation, actives largely listed as activators. F2112 A-T fibroblasts, KAP-1 phosphorylation AlphaLISA; neocarzinostatin DNA damage 30 min before lysis. 0.19% of 320,000 active; also: % of control where 0% means no effect; nearly all actives have a fitted effect of over 45% in size
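ATM-like activity read as KAP-1 phosphorylation via AlphaLISA donor/acceptor antibody pairs after lysis and 6 hr at 25C. Cells were ATM-null patient fibroblasts (F2112, hTERT), dosed 60 min, then exposed to the DSB inducer NCS for 30 min.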
The depositor's hits bear a star; ? = inconclusive; . = no result given; [ ] = dose if it differs, or a comment. Compounds with a hit are over-represented: about 7.1% of the library has one in this group of screens. Calls follow the shape of the dose curve; as a rule, active = well fitted curve in the direction sought with a large enough effect; inconclusive = small, poorly fitted or top-dose-only effect, or another doubt; inactive = no such curve, though single readings can be large; an effect the other way counts as inactive or inconclusive. Potency is read from the fitted curve at half-maximal effect.

SMILES	SW480 rereplic	p53 reactivator	ELG1 repair inh	ELG1 genotoxic	MCF10A rerep	A-T KAP1 phos
Cc1cc2ccccc2n1CCNC(=O)c1ccc(S(=O)(=O)N2CCOCC2)cc1	16µM*	-1%	-5%	-1%	3.7µM*	-3%
O=c1c(-c2nc3ccccc3s2)cccn1Cc1ccccc1	12µM*	15%	?	7.3µM*	5.2µM*	?
COC(=O)CNC(=O)Cn1c(=O)n(Cc2ccc(F)cc2)c(=O)c2sccc21	-15%	-13%	?	-2%	2%	-13%
COc1ccccc1OCC(=O)N/N=C1\CCCCc2ccccc21	18%	-1%	?	-7%	-20%	8%
COc1ccc(CNC(=O)CSc2nc3ccc(C)cc3[nH]2)cc1OC	0%	-2%	5%	-7%	0%	0%
CCOc1ccc(-c2nnc(N)s2)cc1	18%	?	?	11µM*	?	3%
C/C(=N\N1C(=O)c2ccccc2NC1c1ccco1)c1ccccc1O (configuration not stated)	?	7%	?	?	4.1µM*	1%
COc1ccc2[nH]c3c(c2c1)CCN1C(=O)C(CC(=O)NCc2ccc(OC)c(OC)c2)C[C@H](C(=O)N2CCCCC2)[C@@]31CCc1ccccc1 (some centres not stated)	18%	-8%	-17%	-1%	5%	2%
O=C(c1ccc(Cn2cc(Cl)cn2)cc1)N1CCN(c2ccccc2)CC1	2%	.	.	.	-181%[0.0737 µM]	.
COc1cc(OC)c(C(=O)/C=C/c2ccc(OCc3ccccc3)c(OC)c2)c(OC)c1	?	.	?	-3%	18%	-8%
Cc1ccc2c(c1)[C@H]1[C@H](CO2)[C@H](c2ccccc2)[C@]2(C)C(=O)Nc3cc(Cl)ccc3C(=O)N12	?	-7%	-16%	3%	9.2µM*	6%
COc1ccccc1NC(=O)NNC(=O)c1ccc2ccccc2c1O	3%	4%	13%	3%	0%	-9%
CCOC(=O)N1CCN(CC(=O)N2c3ccccc3Sc3ccccc32)CC1	-5%	-1%	2%	-3%	16%	18µM*
Cc1ccc2oc(C(=O)NCC3CCOCC3)c(C)c2c1	-23%	22%	1%	-1%	-6%	23%
COc1cc(OC)cc(C(=O)N/N=C\c2ccoc2)c1	5.8µM*	-12%	1%	2%	23µM*	9%
CN(C)CC1CCC/C(=C/c2ccc(Cl)cc2)C1=O (configuration not stated)	?	.	.	.	18µM*	.
O=C1N/C(=C\c2nc3ccccc3s2)c2ccccc21	.	20%	?	0.58µM*	.	2%
O=C(c1ccc(Cn2cc(Br)cn2)cc1)N1CCN(c2ccccc2)CC1	15µM*	-25%	?	-5%	21µM*	4%
CCn1c(C)c(C(=O)c2ccccc2)c(C#N)c1C(=O)O	-1%	6%	16%	5%	0%	2%
O=c1c2c(nc3c(-c4ccc(Cl)cc4)c[nH]n13)CCC2	?	5%	13µM*	-9%	30%	-3%
COC(=O)C1=C(C)N(Cc2ccccc2)C(=NCc2ccc(OC)cc2)N[C@H]1c1ccc(Br)cc1	.	.	.	.	.	12%
CCn1cc([N+](=O)[O-])c(=O)c2cc(F)c(N3CCOCC3)cc21	-19%	-8%	7%	5%	5%	27%
CCOc1ccc(C(=S)N2CCOCC2)cc1OC	-7%	11%	25%	3%	-5%	.
CC1CCC(C(C)C)C(OC(=O)COC(=O)c2ccc(=O)[nH]c2)C1 (configuration not stated)	-1%	24%	1%	-1%	?	-3%
CNS(=O)(=O)c1cccc(C(=O)OCC(=O)NC(C)CCc2ccccc2)c1 (configuration not stated)	-9%	-2%	-13%	-8%	4%	5%
SMILES	SW480 rereplic	p53 reactivator	ELG1 repair inh	ELG1 genotoxic	MCF10A rerep	A-T KAP1 phos
O=C(Nc1ccccn1)c1cc2ccccc2o1	1%	-8%	?	?	1%	0%
Cc1cc(C)cc(NC(=O)c2cc3c(=O)n4ccccc4nc3s2)c1	9.2µM*	4%	9%	13%	?	4%
O=C(NC(=S)Nc1ccc(CN2CCCCC2)cc1)c1cccc(OCc2ccccc2)c1	3%	14%	?	-10%	23µM*	1%
CC1=CC(C)[C@H](/C=N/n2c(=O)[nH]c3c([nH]c4ccc(C)cc43)c2=O)C(C)C1 (some centres not stated)	?	-3%	-28%	-24%	9.2µM*	1%
O=C(COc1ccc(Oc2ccccc2)cc1)NCc1cn2ccccc2n1	?	6%	?	8%	15µM*	8%
Cc1ccsc1C(=O)OCC(=O)NC1CCCC(C)C1C (configuration not stated)	-3%	23%	12%	5%	6%	10%
CCOc1ccc2nc(NCCCNS(=O)(=O)c3ccc(F)cc3)c(C#N)cc2c1	?	.	.	.	2.1µM*	.
Cc1cccc(N(C)C(=O)c2cc3cc4ccc(C)cc4nc3o2)c1	?	3%	?	21µM*	10µM*	10%
O=C(c1cnn2c(C(F)(F)F)cc(-c3cccs3)nc12)N1CCN(Cc2ccccc2)CC1	18%	-10%	6.5µM*	-14%	?	-3%
CN(C)c1cccc(C(=O)Nc2nc3ccccc3[nH]2)c1	?	27%	?	?	5%	-3%
CCOC(=O)c1sc(N)nc1C(F)(F)F	-39%	.	.	.	-44%	.
O=C(COc1ccccc1)N[C@@H]1c2ccccc2CC[C@@H]1O	-35%	-8%	-2%	1%	6%	-25%
COC(=O)c1sc2ccccc2c1-n1cccc1C(=O)C(=O)Nc1ccc(F)cc1	-1%	0%	15µM*	-1%	-1%	3%
COc1cc(S(=O)(=O)NCC2(N3CCCCC3)CCCCC2)ccc1NC(C)=O	-27%	5%	-1%	-1%	2%	3%
COc1ccc(-c2cc(-c3ccccc3)c(C#N)c(SCC(=O)Nc3ncc(C)s3)n2)cc1	?	-4%	?	-1%	23µM*	-6%
O=c1cc(-c2cccc(F)c2)[nH]c2ccccc12	1.3µM*	4%	-1%	?	1.3µM*	0%
O=C(CC(C(=O)c1ccccc1)c1ccccc1)c1ccccc1 (configuration not stated)	-4%	.	.	.	8%	.
